Legend:
Test in all cases: DAPPL (digital affinity profiling via proximity ligation, sequencing); 10 mM Tris-HCl pH 7.5, 50 mM NaCl, 1 mM DTT, 4% glycerol, room temperature, 30 min; GST-TFs on glutathione beads, 16-mer random dsDNA library, 0.1% formaldehyde crosslink after washing; high values mean tight binding
[1] = target: T1, FEV (Homo sapiens, UniProt Q99581 1-238); settings: protein: recombinant; tags: N-terminal GST; dsDNA, one strand shown
T1 sequence: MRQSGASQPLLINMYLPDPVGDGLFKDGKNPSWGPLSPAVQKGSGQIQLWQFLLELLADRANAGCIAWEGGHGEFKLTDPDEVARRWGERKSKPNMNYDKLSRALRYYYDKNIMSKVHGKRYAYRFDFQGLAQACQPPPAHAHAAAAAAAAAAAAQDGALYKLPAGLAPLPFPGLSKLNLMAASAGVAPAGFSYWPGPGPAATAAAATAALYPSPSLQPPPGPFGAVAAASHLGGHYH
How it was run: (§1)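 Yeast served to express human transcription factors as GST fusions, which were then captured on glutathione beads and labelled with DNA barcodes. Pooled with a tag-only sample, they were incubated with 200 nmole of a 16-mer random double-stranded DNA library for 30 min at room temperature in Tris/NaCl/DTT/glycerol buffer, washed, crosslinked with 0.1% formaldehyde, ligated by proximity, amplified by PCR and sequenced. Dividing each hexamer's read frequency for a factor by its frequency for the tag-only sample gives the binding signal.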

[2] = target: ETV5 (Homo sapiens, UniProt P41161 1-510); settings: protein: recombinant; tags: N-terminal GST; dsDNA, one strand shown
How it was run: as §1

[3] = target: HSF1 (Homo sapiens, UniProt Q00613 1-529); settings: protein: recombinant; tags: N-terminal GST; chain copies: 3; dsDNA, one strand shown
How it was run: as §1

[4] = target: T2, SPIC (Homo sapiens, UniProt Q8N5J4 1-248); settings: protein: recombinant; tags: N-terminal GST; dsDNA, one strand shown
T2 sequence: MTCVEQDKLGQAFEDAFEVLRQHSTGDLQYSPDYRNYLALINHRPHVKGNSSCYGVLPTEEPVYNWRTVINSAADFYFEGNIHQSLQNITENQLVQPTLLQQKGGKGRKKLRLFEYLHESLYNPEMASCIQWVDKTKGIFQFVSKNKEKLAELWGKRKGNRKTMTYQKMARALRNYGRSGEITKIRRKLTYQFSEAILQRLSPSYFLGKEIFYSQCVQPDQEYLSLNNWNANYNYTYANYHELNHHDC
How it was run: as §1

[5] = target: ELF4 (Homo sapiens, UniProt Q99607 1-663); settings: protein: recombinant; tags: N-terminal GST; dsDNA, one strand shown
How it was run: as §1

[6] = target: T3, ELK4 (Homo sapiens, UniProt P28324-2 1-405); settings: protein: recombinant; tags: N-terminal GST; dsDNA, one strand shown
T3 sequence: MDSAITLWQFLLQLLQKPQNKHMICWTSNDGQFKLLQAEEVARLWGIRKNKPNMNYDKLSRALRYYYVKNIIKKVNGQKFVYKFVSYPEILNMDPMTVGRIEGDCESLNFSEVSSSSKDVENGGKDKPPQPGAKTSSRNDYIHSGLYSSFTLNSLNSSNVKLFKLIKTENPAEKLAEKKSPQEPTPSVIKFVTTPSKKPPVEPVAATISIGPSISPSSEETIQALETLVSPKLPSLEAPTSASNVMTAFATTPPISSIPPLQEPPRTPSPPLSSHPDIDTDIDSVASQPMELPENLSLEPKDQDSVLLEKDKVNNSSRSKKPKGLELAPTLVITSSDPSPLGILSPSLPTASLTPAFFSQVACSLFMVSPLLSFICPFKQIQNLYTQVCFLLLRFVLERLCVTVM
How it was run: as §1

[7] = target: T4, ETV2 (Homo sapiens, UniProt O00321 1-342); settings: protein: recombinant; tags: N-terminal GST; dsDNA, one strand shown
T4 sequence: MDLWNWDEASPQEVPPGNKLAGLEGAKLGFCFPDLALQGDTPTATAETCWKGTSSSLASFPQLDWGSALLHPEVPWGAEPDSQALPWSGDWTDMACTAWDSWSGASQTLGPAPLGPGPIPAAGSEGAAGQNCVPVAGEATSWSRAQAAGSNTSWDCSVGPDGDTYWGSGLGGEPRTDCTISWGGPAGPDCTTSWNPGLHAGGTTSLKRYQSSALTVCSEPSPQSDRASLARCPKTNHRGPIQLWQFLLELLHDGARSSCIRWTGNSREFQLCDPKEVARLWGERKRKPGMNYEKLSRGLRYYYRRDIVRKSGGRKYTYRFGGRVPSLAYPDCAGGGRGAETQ
How it was run: as §1

[8] = target: T5, ELF3 (Homo sapiens, UniProt P78545 1-371); settings: protein: recombinant; tags: N-terminal GST; dsDNA, one strand shown
T5 sequence: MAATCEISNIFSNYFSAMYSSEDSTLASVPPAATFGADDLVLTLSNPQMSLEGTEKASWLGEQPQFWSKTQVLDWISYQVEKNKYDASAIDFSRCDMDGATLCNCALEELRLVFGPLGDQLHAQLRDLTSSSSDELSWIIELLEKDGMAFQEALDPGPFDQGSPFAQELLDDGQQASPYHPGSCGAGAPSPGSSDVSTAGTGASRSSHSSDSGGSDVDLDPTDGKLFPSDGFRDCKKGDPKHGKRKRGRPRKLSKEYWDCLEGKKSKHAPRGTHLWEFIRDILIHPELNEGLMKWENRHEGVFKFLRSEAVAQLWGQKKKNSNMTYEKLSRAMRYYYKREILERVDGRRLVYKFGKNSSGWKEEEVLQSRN
How it was run: as §1

[9] = target: ETV1 (Homo sapiens, UniProt P50549 1-477); settings: protein: recombinant; tags: N-terminal GST; dsDNA, one strand shown
How it was run: as §1

[10] = target: T6, ERF (Homo sapiens, UniProt P50548 1-548); settings: protein: recombinant; tags: N-terminal GST; dsDNA, one strand shown
T6 sequence: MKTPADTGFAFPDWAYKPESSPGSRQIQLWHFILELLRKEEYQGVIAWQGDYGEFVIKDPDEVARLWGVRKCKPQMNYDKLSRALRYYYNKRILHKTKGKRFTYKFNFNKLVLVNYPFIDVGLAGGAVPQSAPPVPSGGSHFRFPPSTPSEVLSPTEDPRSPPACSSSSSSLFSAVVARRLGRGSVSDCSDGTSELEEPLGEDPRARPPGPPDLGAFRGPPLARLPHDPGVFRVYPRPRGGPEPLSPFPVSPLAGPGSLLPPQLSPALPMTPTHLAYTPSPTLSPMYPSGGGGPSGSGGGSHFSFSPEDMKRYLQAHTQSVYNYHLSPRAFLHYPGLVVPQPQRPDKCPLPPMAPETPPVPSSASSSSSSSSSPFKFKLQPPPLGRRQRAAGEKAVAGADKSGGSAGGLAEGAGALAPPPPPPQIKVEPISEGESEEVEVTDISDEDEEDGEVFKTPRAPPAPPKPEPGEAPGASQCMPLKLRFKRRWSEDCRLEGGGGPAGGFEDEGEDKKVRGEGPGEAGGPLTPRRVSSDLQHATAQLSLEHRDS
How it was run: as §1

[11] = target: T7, ETS2 (Homo sapiens, UniProt P15036 1-469); settings: protein: recombinant; tags: N-terminal GST; dsDNA, one strand shown
T7 sequence: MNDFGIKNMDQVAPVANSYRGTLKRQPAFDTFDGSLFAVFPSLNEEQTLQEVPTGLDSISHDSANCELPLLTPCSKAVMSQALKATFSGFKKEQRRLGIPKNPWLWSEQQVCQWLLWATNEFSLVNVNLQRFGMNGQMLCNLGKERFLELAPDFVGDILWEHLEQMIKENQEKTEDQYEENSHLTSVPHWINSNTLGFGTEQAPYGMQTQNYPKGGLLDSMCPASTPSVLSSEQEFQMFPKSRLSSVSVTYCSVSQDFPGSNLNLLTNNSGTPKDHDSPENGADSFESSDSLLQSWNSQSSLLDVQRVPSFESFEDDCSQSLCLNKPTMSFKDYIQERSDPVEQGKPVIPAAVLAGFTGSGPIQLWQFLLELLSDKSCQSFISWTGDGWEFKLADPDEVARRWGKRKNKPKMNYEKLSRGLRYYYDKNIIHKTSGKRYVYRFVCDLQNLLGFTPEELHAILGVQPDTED
How it was run: as §1

[12] = target: T8, SPDEF (Homo sapiens, UniProt O95238 1-335); settings: protein: recombinant; tags: N-terminal GST; dsDNA, one strand shown
T8 sequence: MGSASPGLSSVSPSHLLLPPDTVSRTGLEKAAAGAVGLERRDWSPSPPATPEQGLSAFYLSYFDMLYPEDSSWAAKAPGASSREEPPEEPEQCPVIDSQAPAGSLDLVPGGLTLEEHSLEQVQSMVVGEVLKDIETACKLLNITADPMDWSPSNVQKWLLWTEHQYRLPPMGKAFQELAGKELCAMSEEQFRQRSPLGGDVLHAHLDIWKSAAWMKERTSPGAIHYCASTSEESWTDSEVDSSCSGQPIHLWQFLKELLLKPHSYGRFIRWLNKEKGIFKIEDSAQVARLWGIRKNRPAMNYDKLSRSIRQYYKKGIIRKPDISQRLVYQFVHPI
How it was run: as §1

[13] = target: T9, ELF5 (Homo sapiens, UniProt Q9UKW6-2 1-255); settings: protein: recombinant; tags: N-terminal GST; dsDNA, one strand shown
T9 sequence: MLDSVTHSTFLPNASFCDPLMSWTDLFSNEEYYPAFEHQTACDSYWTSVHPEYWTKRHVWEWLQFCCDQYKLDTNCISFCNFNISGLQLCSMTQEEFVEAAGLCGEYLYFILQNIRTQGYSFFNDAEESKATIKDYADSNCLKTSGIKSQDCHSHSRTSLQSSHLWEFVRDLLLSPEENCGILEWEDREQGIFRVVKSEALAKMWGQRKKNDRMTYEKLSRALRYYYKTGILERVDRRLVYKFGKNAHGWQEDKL
How it was run: as §1

[14] = target: T10, ETV3 (Homo sapiens, UniProt P41162-2 1-143); settings: protein: recombinant; tags: N-terminal GST; dsDNA, one strand shown
T10 sequence: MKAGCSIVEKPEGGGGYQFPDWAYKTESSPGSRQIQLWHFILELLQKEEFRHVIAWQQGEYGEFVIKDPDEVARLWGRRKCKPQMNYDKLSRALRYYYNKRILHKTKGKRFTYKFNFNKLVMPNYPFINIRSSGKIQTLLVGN
How it was run: as §1

[15] = target: T11, ETV3L (Homo sapiens, UniProt Q6ZN32 1-361); settings: protein: recombinant; tags: N-terminal GST; dsDNA, one strand shown
T11 sequence: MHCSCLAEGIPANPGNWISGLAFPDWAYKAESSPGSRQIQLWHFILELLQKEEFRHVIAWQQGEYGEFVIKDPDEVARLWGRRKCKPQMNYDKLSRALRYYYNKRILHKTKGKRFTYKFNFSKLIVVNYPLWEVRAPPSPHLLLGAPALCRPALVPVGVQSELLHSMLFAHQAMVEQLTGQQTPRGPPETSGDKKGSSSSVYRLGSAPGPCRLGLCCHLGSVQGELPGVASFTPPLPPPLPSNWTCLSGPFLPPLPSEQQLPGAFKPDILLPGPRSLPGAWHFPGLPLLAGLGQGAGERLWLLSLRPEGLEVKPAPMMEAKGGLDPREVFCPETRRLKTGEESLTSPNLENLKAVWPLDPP
How it was run: as §1

[16] = target: T12, ETV7 (Homo sapiens, UniProt Q9Y603 1-341); settings: protein: recombinant; tags: N-terminal GST; dsDNA, one strand shown
T12 sequence: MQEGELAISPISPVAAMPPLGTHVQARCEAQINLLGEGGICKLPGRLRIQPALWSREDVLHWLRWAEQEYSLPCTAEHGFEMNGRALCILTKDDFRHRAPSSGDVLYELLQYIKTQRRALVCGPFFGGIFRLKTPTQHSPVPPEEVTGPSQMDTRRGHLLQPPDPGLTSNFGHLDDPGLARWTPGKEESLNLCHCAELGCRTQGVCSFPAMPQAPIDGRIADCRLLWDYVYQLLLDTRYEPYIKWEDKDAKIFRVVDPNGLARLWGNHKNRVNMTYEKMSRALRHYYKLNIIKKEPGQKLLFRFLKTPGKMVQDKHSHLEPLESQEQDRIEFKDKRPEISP
How it was run: as §1

[17] = target: ETV6 (Homo sapiens, UniProt P41212 1-452); settings: protein: recombinant; tags: N-terminal GST; dsDNA, one strand shown
How it was run: as §1

Sequence of ELF4 (Q99607 whole entry): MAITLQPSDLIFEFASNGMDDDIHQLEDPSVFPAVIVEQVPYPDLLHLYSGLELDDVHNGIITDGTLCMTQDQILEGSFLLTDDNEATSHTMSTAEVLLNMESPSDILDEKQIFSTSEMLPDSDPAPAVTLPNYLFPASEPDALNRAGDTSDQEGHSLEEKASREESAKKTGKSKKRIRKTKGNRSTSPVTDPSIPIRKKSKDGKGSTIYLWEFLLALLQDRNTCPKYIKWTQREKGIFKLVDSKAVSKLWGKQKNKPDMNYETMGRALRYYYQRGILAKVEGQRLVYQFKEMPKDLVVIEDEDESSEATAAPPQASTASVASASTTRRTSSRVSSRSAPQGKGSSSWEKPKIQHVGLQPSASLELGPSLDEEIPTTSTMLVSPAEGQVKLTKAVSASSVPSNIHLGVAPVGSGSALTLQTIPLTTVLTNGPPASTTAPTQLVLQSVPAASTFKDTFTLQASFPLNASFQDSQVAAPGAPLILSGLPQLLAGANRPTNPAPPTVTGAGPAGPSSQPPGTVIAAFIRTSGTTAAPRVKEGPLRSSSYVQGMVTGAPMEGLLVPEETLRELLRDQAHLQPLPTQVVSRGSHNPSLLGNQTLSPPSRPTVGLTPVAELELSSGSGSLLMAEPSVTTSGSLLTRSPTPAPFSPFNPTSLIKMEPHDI
Sequence of ETV5 (P41161 whole entry): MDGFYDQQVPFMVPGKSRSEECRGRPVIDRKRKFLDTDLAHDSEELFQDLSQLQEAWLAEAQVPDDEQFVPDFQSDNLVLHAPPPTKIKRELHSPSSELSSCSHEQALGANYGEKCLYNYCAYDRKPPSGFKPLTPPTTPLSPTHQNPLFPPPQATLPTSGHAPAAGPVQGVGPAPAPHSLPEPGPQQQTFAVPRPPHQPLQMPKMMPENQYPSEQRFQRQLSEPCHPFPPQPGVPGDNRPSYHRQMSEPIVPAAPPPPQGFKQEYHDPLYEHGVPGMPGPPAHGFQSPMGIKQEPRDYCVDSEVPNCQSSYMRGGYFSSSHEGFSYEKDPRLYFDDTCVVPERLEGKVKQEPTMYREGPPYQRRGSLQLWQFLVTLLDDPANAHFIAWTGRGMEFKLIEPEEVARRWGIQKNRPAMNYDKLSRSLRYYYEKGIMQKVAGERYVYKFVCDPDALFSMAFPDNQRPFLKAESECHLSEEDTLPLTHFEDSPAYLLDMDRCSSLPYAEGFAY
Sequence of HSF1 (Q00613 whole entry): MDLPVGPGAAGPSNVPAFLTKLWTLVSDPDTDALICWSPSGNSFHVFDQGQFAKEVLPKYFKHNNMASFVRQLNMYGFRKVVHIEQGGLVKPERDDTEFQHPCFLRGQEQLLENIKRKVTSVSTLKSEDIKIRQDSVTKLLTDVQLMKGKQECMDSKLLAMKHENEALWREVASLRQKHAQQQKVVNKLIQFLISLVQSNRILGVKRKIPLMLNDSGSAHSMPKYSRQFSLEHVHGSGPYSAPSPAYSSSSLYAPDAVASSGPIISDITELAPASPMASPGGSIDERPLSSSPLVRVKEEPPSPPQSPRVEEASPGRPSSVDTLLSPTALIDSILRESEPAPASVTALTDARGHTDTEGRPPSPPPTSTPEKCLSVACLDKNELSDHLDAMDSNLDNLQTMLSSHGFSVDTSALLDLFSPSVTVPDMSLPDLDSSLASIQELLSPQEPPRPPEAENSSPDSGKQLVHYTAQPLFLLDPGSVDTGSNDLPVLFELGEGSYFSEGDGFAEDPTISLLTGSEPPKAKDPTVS
Sequence of ETV1 (P50549 whole entry): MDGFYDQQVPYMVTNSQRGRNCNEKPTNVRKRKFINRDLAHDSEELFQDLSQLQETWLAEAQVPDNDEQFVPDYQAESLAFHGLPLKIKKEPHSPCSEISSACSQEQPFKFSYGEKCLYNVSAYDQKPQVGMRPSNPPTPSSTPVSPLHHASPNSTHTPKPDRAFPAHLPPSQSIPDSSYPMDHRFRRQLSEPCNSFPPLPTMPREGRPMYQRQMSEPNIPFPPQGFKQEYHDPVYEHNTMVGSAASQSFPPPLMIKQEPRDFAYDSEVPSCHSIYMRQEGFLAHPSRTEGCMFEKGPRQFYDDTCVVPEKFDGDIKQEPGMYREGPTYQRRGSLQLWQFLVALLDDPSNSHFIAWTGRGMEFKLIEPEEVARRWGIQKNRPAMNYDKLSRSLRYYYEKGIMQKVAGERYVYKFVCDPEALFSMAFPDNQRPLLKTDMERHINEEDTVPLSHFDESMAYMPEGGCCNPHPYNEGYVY
Sequence of ETV6 (P41212 whole entry): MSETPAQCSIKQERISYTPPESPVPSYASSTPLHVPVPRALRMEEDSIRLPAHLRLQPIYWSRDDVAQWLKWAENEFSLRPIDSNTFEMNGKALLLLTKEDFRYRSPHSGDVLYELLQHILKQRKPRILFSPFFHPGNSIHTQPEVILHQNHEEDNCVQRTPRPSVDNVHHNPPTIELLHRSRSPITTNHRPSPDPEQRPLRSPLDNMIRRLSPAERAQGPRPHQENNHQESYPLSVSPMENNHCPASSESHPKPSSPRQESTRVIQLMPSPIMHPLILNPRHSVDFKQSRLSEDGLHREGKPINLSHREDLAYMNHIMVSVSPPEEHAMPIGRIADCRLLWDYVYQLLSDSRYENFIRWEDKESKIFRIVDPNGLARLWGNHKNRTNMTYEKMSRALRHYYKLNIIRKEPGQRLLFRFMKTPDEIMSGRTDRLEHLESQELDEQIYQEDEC

CATGAA
binding signal [1]: 1.03 fold enrichment (6-mer frequency, TF over GST control) | binding signal [2]: 1.07 fold enrichment (6-mer frequency, TF over GST control) | binding signal [3]: 1.05 fold enrichment (6-mer frequency, TF over GST control) | binding signal [4]: 1.16 fold enrichment (6-mer frequency, TF over GST control) | binding signal [5]: 1.1 fold enrichment (6-mer frequency, TF over GST control) | binding signal [6]: 1.11 fold enrichment (6-mer frequency, TF over GST control) | binding signal [7]: 1.06 fold enrichment (6-mer frequency, TF over GST control) | binding signal [8]: 1.15 fold enrichment (6-mer frequency, TF over GST control) | binding signal [9]: 1.08 fold enrichment (6-mer frequency, TF over GST control) | binding signal [10]: 1.02 fold enrichment (6-mer frequency, TF over GST control) | binding signal [11]: 1.07 fold enrichment (6-mer frequency, TF over GST control) | binding signal [12]: 1.03 fold enrichment (6-mer frequency, TF over GST control) | binding signal [13]: 1.04 fold enrichment (6-mer frequency, TF over GST control) | binding signal [14]: 1.14 fold enrichment (6-mer frequency, TF over GST control)

GAAAAC
binding signal [1]: 1.08 fold enrichment (6-mer frequency, TF over GST control) | binding signal [2]: 1.13 fold enrichment (6-mer frequency, TF over GST control) | binding signal [3]: 1.08 fold enrichment (6-mer frequency, TF over GST control) | binding signal [4]: 1.21 fold enrichment (6-mer frequency, TF over GST control) | binding signal [5]: 1.12 fold enrichment (6-mer frequency, TF over GST control) | binding signal [6]: 1.16 fold enrichment (6-mer frequency, TF over GST control) | binding signal [7]: 1.04 fold enrichment (6-mer frequency, TF over GST control) | binding signal [8]: 1.08 fold enrichment (6-mer frequency, TF over GST control) | binding signal [9]: 1.13 fold enrichment (6-mer frequency, TF over GST control) | binding signal [10]: 1.11 fold enrichment (6-mer frequency, TF over GST control) | binding signal [15]: 1.13 fold enrichment (6-mer frequency, TF over GST control) | binding signal [11]: 1.11 fold enrichment (6-mer frequency, TF over GST control) | binding signal [12]: 1.07 fold enrichment (6-mer frequency, TF over GST control) | binding signal [16]: 1.13 fold enrichment (6-mer frequency, TF over GST control) | binding signal [13]: 1.16 fold enrichment (6-mer frequency, TF over GST control) | binding signal [17]: 1.06 fold enrichment (6-mer frequency, TF over GST control)
